Screening data deposited in PubChem by National Center for Advancing Translational Sciences (NCATS).
RORg inh – qHTS for inhibitors of ROR gamma transcriptional activity. Nuclear receptor ROR-gamma (Mus musculus), P51450. Drosophila S2 Gal4-RORgamma UAS-luciferase reporter, 20 h. Potency, µM (titrated, usually from 53.6 µM), most hits filed as inhibitors. hit rate 5.4% among 310,000; note: nearly all actives have a fitted effect of over 60% in size
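Luminescence from a UAS-regulated Photinus luciferase reporter in stably transfected Drosophila Schneider cells is measured; decreased signal marks ROR gamma inhibition. Fusion expression is induced by 700 uM copper sulfate for 20 hr.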
TDP1 block – qHTS Assay for Inhibitors of Tyrosyl-DNA Phosphodiesterase (TDP1); Tyrosyl-DNA phosphodiesterase 1 (Homo sapiens), Q9NUW8; recombinant TDP1, AlphaScreen DNA substrate cleavage; Potency, µM (highest dose often 130 µM), hits mostly inhibitors; hit rate 0.28% among 350,000; AID 485290, 2010; note: nearly all actives have a fitted effect of over 40% in size
Target sequence (Q9NUW8 whole entry, looked up): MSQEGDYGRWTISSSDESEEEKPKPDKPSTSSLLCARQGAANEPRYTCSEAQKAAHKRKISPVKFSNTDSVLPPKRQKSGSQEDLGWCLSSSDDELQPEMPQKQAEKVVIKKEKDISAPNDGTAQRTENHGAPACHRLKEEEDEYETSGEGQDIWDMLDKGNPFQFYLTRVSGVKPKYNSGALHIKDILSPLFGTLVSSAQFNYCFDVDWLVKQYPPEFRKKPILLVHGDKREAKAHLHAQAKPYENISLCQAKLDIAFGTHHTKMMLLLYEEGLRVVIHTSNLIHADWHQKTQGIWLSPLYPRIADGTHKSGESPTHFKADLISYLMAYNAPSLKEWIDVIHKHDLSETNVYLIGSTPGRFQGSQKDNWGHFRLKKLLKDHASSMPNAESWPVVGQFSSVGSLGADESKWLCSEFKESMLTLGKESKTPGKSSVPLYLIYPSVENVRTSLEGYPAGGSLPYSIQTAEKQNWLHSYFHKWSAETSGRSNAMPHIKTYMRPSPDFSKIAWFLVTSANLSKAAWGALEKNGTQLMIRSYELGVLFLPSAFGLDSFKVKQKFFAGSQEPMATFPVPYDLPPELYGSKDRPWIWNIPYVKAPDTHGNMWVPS
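Compounds were preincubated with Tdp1 (1 nM final) for 15 min at room temperature before substrate (15 nM final) started a 5 min reaction; beads (10 ug/ml final) were then added for 10 min before AlphaScreen detection.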
VP16 counter – VP16 counterscreen qHTS for inhibitors of ROR gamma transcriptional activity; Drosophila S2 Gal4-VP16 UAS-luciferase, luminescence, 20 h; Potency, µM (series often up to 53.6 µM), hits mostly inhibitors; hit rate 3.5% among 310,000; AID 2546, 2010;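 note: Gal4-VP16 expression switched on by copper sulfate through the metallothionein promoter; nearly all actives have a fitted effect of over 50% in size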
TDP1 cell noCPT – qHTS for Inhibitors of human tyrosyl-DNA phosphodiesterase 1 (TDP1): qHTS in cells in absence of CPT | hit rate 15% among 420,000 | DT40 Tdp1-/- hTDP1 cells, no CPT, ATP luminescence, 48 h | Potency, µM (series often up to 46.2 µM), usual class: inhibitors | AID 686978, 2013; note: nearly all actives have a fitted effect of over 55% in size
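Stably hTDP1-transfected Tdp1-null chicken DT40 cells were treated with library compounds minus camptothecin and grown for at least 48 hr at 37 °C, after which cellular ATP was quantified by luminescence.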
TDP1 cell CPT – qHTS for Inhibitors of human tyrosyl-DNA phosphodiesterase 1 (TDP1): qHTS in cells in presence of CPT; chicken DT40 Tdp1-/-;hTDP1 cells + 20 nM CPT, ATP luminescence, 48 h; Potency, µM (series often up to 46.2 µM), hits mostly inhibitors; hit rate 12% among 420,000; AID 686979, 2013; note: nearly all actives have a fitted effect of over 55% in size
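Chicken DT40 Tdp1-/- cells stably complemented with human TDP1 were seeded at 400 cells/well in medium containing 20 nM camptothecin, exposed to pin-transferred compounds, and grown at 37 °C for at least 48 hr. Viability was read as ATP luminescence.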
Hits are given with their value; 0 = inactive; ? = inconclusive; - = no result shown; [ ] = remark or other dose. Sampled rows, rich in hits. Any-hit rate of the full collection: about 19%. Calls come from the whole dose curve; as a rule, active = well fitted curve in the direction sought with a large enough effect; inconclusive = small, poorly fitted or top-dose-only effect, or another doubt; inactive = no such curve, though single readings can be large; an effect the other way counts as inactive or inconclusive.

SMILES	RORg inh	TDP1 block	VP16 counter	TDP1 cell noCPT	TDP1 cell CPT
CCC(C)(C)NC(=O)C(c1ccc(OC)cc1)N(C(=O)CCC(=O)Nc1cc(C)on1)c1cccc(F)c1 (centres undefined)	0	0	0	?	?
COc1ccc(CNC(=O)CN2C(=O)NC(C)(c3cccc4ccccc34)C2=O)cc1OC (centres undefined)	0	0	0	0	0
O=S(=O)(c1ccccc1)N1N=C(c2cccs2)CC1c1ccc(Br)cc1 (centres undefined)	0	0	0	14.6µM	23.1µM
C=CCn1c(C)cc(C(=O)CSc2nc3ccccc3[nH]2)c1C	10µM	0	13µM	9.2µM	21µM
Cc1ccc(NC(=O)C(C)N2C(=O)c3ccccc3C2=O)nc1 (centres undefined)	0	0	0[10 µM]	0	0
COc1ccc(-c2nnc(NC(=O)c3ccc(S(=O)(=O)N4COCC4(C)C)cc3)o2)cc1	0.22µM	0	0.4µM	3.7µM	3.7µM
CN(c1ccc(OCC(=O)Nc2nc(-c3ccccc3)cs2)cc1)S(=O)(=O)c1ccc(F)cc1	0	0	0	21µM	18µM
Cc1ccc(O)c(C(=O)c2cnn(C(=O)COc3ccccc3C#N)c2)c1	0	-	0	-	-
Cc1cc(=O)c2c(o1)CC(C)(C)CC2=O	0	0	0	0	?
COc1ccc(-c2nc3ccccc3o2)cc1NC(=O)C(C)Oc1ccc(Cl)cc1Cl (centres undefined)	-	0	-	23µM	?
Cc1ccc(/C=N/NC(=O)c2ccccc2OCc2cccc(Br)c2)o1	?	0	0	7.31µM	6.51µM
COc1ccccc1C(=O)Nc1ccc(N2CCCCC2)cc1	0	0	0	?	?
c1ccc2c(c1)ncn2CCCOc1ccc2c(c1)CCC2	?	0	?	20.6µM	?
COc1ccccc1N1CCN(C(=O)CN2C(=O)C3CCCCC3C2=O)CC1 (centres undefined)	0	0	0	0	0
Cc1ccc(S(=O)(=O)N2CCC(=O)N(CCOC(=O)Nc3cc(C)cc(C)c3)CC2)cc1	0	0	0	?	16µM
CCOC(=O)N1CCN(C(c2ccccc2)c2sc3nc(C)nn3c2O)CC1 (centres undefined)	0	0	0	0	0
CCOc1ccc(S(=O)(=O)N(C)c2ccc(OCC(=O)NCC3CCCCC3)cc2)cc1	-	0	-	21µM	16µM
COc1cc(NC(=O)CC2C(=O)N(c3cccc(C)c3)C(=O)N2Cc2ccc(F)cc2)cc(OC)c1 (centres undefined)	-	0	-	21µM	?
Cc1cccc(C)c1NC(=O)CCCSc1nnc(-c2ccc(Cl)cc2)n1-c1ccccc1	?	0	0	16µM	23µM
O=C(Nc1ccccc1Cl)Nc1ccnn1C1CCN(C(=O)C2CCOC2)CC1 (centres undefined)	-	-	-	0	0
CCCCCCCC1CC(/C(C)=N/NC(N)=O)OC1=O (centres undefined)	0	0	0	?	18.4µM
COC(=O)c1c(-c2cccs2)csc1NC(=O)c1cccc(Cl)c1	-	?	-	0	?
CCCCCNC(=O)CC1Nc2c3ccccc3nc(=S)n2C1=O (centres undefined)	0	0	0	0	0
CN(C)C=NC1=NN(c2cccc(C(F)(F)F)c2)CC1	0	0	0[0.365 µM]	0	0
COc1ccc(-n2ncc3c(NCCCN4CCOCC4)ncnc32)cc1	0	0	0	0	0
SMILES	RORg inh	TDP1 block	VP16 counter	TDP1 cell noCPT	TDP1 cell CPT
N#CCCS(=O)(=O)c1ccccc1	0	0	0	-	-
CCCCCc1cc(=O)oc2c(C(CCN3CCCCC3)c3ccc4c(c3)OCO4)c(OC)cc(OC)c12 (centres undefined)	0	-	0	?	23µM
CCCC(=O)c1cc(O)c(O)cc1O	0	?	0	17µM	?
O=C(CN1N=C(C(F)(F)F)CC1(O)c1ccc([N+](=O)[O-])cc1)c1ccccc1 (centres undefined)	0	0	0	0	0
CCc1cc2c(=O)n(-c3ccccc3)c(SCC(N)=O)nc2s1	?	0	0	0	0
Cc1ccc(S(=O)(=O)N2CCCCC2)cc1C(=O)OCC(=O)N1c2ccccc2NC(=O)C1(C)C	-	0	-	?	?
COc1ccccc1-c1cc(C(=O)N/N=C/c2ccoc2)c2ccccc2n1	11µM	0	?	7.3µM	?
